PubChem BioAssay (NCI)
About 79,000 compounds went through this panel and 15% of them were active in at least one assay; those are over-represented in the sample as a whole. Rule as the data show it: active = growth inhibition above about 70%; inactive = the rest.

Columns and labels:
[1] = NCI Yeast Anticancer Drug Screen. Data for the rad50 strain (AID 155);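 also: 0% = growth of vehicle-only cultures of the same strain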; settings: S. cerevisiae rad50 strain growth inhibition, active compounds read high; at 50.0 µM unless noted
Summary of the method: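 Genetically altered yeast (DNA repair pathway); compound treatment; growth inhibition vs vehicle ctrl.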

[2] = NCI Yeast Anticancer Drug Screen. Data for the mec2-1 strain (AID 157); settings: S. cerevisiae mec2-1 strain, active compounds read high; at 50.0 µM unless noted
Summary of the method: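 Readout is yeast growth inhibition, normalised to vehicle-treated controls, in the mec2-1 strain exposed to compound.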

[3] = NCI Yeast Anticancer Drug Screen. Data for the sgs1 mgt1 strain (AID 161);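 also: 0% = growth of cultures given vehicle only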; settings: S. cerevisiae sgs1 mgt1 strain, active compounds read high; at 50.0 µM unless noted
Summary of the method: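 Yeast cells carrying a defined DNA-repair defect were exposed to test compounds. Growth inhibition was measured relative to vehicle-treated controls.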

[4] = NCI Yeast Anticancer Drug Screen. Data for the cln2 rad14 strain (AID 165);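 also: 0% = growth equal to vehicle treated cultures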; settings: S. cerevisiae cln2 rad14 strain, active compounds read high; at 50.0 µM unless noted
Summary of the method: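 Relative to vehicle controls, growth inhibition of compound-treated cln2 rad14 yeast was recorded.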

[5] = NCI Yeast Anticancer Drug Screen. Data for the bub3 strain (AID 167); settings: S. cerevisiae bub3 mutant strain, active compounds read high; at 50.0 µM unless noted
Summary of the method: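 Yeast carrying a defined mutation is treated with each compound, and growth is compared with that of vehicle-exposed cells to give inhibition.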

[6] = NCI Yeast Anticancer Drug Screen. Data for the mlh1 rad18 strain (AID 175); settings: S. cerevisiae mlh1 rad18 strain growth inhibition, active compounds read high; at 50.0 µM unless noted
Summary of the method: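 Test agents were incubated with a yeast strain of defined genotype (DNA damage repair defect). Inhibition of growth was derived by comparison with vehicle-exposed cultures.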

Measured: growth inhibition

Nc1ncnc2c1ccn2COCCO
inactive: [1] -8.25% | [2] 1.55% | [3] 4.7% | [4] -43.9% | [5] -12.5% | [6] -3.9%

CC(C)(C)OC(=O)N1CCC2(CC1)C(=O)NCN2c1ccccc1
inactive: [1] 23.4% | [2] 11.9% | [3] -3% | [4] 31.2% | [5] 0.7% | [6] -38.9%

Nc1ccccc1S(=O)(=O)Nc1ccccc1
inactive: [1] 30.9% | [2] 18.9% | [3] 12.5% | [4] -10.3% | [5] -28.4% | [6] 21.4%

CN(C)c1ccc(S(=O)(=O)OC2C(C3COC(C)(C)O3)OC3OC(C)(C)OC32)cc1 (stereo unspecified)
inactive: [1] -8.5% | [2] 0.75% | [3] -8.7% | [4] -16.2% | [5] 3.25% | [6] 4.7%

COC1=Nc2ccccc2N2CCN=C12
inactive: [1] 4.55% | [2] -23.6% | [3] -8.7% | [4] -1.35% | [5] -8.75% | [6] -12.8%

COc1ccccc1NC(=O)C1=C(C)NC(C)=C(C(=O)Nc2ccccc2OC)C1c1ccccc1F
inactive: [1] 32% | [2] 5.35% | [3] 17.1% | [4] 16% | [5] -1.05% | [6] 15.7%
